Experimental data reported in PubChem BioAssay (NCATS).
Inconclusive results are not listed. A call without a number means that no potency is given here. Activity calls are given as the source filed them. The call rests on the fitted dose curve; in most records, active means well fitted inhibition curve with a large enough effect; inconclusive means small, poorly fitted or top-dose-only effect; inactive means flat fitted curve, though single readings scatter.

Assay: qHTS for differential inhibitors of proliferation of Plasmodium falciparum line Dd2 (AID 1882); further: nearly all actives have a fitted effect of over 65% in size
Settings: Potency: Plasmodium falciparum Dd2 proliferation inhibition; series mostly up to 28.7 µM
Text: NIH Molecular Libraries Probe Production Network [MLPCN]
NIH National Institute of Allergy and Infectious Diseases [NIAID]
NIH Chemical Genomics Center [NCGC]
Assay Provider: Xinzhuan Su, NIAID
Plasmodium falciparum is a virulent malarial parasite that kills 1-2 million people worldwide each year. Transmitted by mosquitoes, the sporozoite form of the parasite enters the blood stream to infect hepatocytes, where they become merozoites that infect red blood cells (erythrocytes). Within erythrocytes, merozoites begin a […] cycle of growth and division, after which the parasite is released to infect new red blood cells. Gametocytes, which form within erythrocytes as well, circulate in the bloodstream and are ingested by the mosquito, thereby completing the life cycle. To profile malarial isolates for differential chemical responses and to identify inhibitors of malarial growth, an assay that measures P. falciparum growth and replication within erythrocytes was employed. This assay uses a DNA binding fluorescent dye (SYBR Green) to detect parasite DNA following cell lysis. Because mature erythrocytes lack DNA, only Plasmodium-derived DNA is detected. The P. falciparum line Dd2, derived from a malarial isolate from […], was used.
NCGC Assay Protocol Summary:
The SYBR Green viability assay was adapted from a method described previously (Plouffe et al., 2008). For screening 3 ul culture medium was dispensed into 1536 well black clear bottom plates (Aurora Biotechnologies) using a Multidrop Combi (Thermo Fisher Scientific Inc.), 23 nL compounds in DMSO were added by a pin tool (Kalypsys), and 5 ul of erythrocytes infected with P. falciparum line Dd2 (0.3% parasitemia, 2.5% hematocrit final concentration) were added. The plates were incubated at 37 C in a humidified incubator in 5% CO2 for 72 h, and 2 ul lysis buffer (20 mM Tris HCl, 10 mM EDTA, […]% saponin, 1.6% triton X, 10X SYBR Green I supplied as 10,000X […] by Invitrogen) was added to each well. The plates were mixed for 25 sec with gentle shaking and incubated overnight at room temperature in the dark. The following morning, fluorescence intensity at 485(14) nm excitation and 535(25) nm emission wavelengths was measured on an EnVision (Perkin Elmer) plate reader. Plate reads were normalized relative to the control inhibitor (0.29 uM artemisinin) and vehicle (DMSO) wells present on each plate and then corrected by an algorithm using vehicle-only control plates at the beginning and end of the compound plate stack.
Plouffe D, Brinker A, McNamara C, Henson K, Kato N, Kuhen K, Nagle A, Adrian F, Matzen JT, Anderson P, Nam TG, Gray NS, Chatterjee A, Janes J, Yan SF, Trager R, Caldwell JS, Schultz PG, Zhou Y, Winzeler EA. […] Proc Natl Acad Sci U S A. 2008, 105(26), pp 9059-64.
Potency means the concentration at half of the fitted maximal effect.

Compound | Potency
O=c1c(-c2ccc(O)cc2)coc2cc(O)ccc12 | inactive
CCN(CC)CCNC(=O)c1ccc(N)cc1 | inactive
CC(=O)CCCCn1c(=O)c2c(ncn2C)n(C)c1=O | inactive
NCCS | inactive
CC1=C(/C=C/C(C)=C/C=C/C(C)=C/C(=O)Nc2ccc(O)cc2)C(C)(C)CCC1 | 11.2 µM (active)
COc1cccc(-c2cc(=O)c3ccccc3o2)c1N | inactive
O=c1cc(-c2ccc(O)cc2)oc2cc(O)cc(O)c12 | inactive
C[N+](C)(C)CCCCCC[N+](C)(C)C | inactive
CCN(CC)CCOC(=O)c1ccc(N)cc1 | inactive
CCN(CC)C(=O)c1ccc(O)c(OC)c1 | inactive
O=C1NCC2(CCN(CCc3ccccc3)CC2)O1 | inactive
CC/C(=C(\c1ccccc1)c1ccc(OCCN(C)C)cc1)c1ccccc1 | 11.2 µM (active)
CC(=O)c1ccc(S(=O)(=O)NC(=O)NC2CCCCC2)cc1 | inactive
O=C1NC(=O)C(c2ccccc2)(c2ccccc2)N1 | inactive
CCCNC(=O)NS(=O)(=O)c1ccc(Cl)cc1 | inactive
COc1ccccc1N1CCN(CCCNc2cc(=O)n(C)c(=O)n2C)CC1 | inactive
NC(N)=Nc1nc(CSCC/C(N)=N/S(N)(=O)=O)cs1 | inactive
CC1(C)CCC2=C(O1)c1ccccc1C(=O)C2=O | 12.6 µM (active)
COC(=O)[C@@H]1[C@H]2C[C@H]3c4[nH]c5ccccc5c4CCN3C[C@@H]2CC[C@@H]1O | inactive
CCN1CCC[C@H]1CNC(=O)c1cc(S(N)(=O)=O)ccc1OC | inactive
CC(=O)N[C@@H](CS)C(=O)O | inactive
